Data as given in PubChem BioAssay AID1159580 (chemical genetic matrix, 2015).
Several values for one entry are separate records, joined by “and”; a condition that tells them apart may be missing. Identical values can stand only once. Hit rate of the full screen: of about 5,500 compounds, about 2,000 (36%) were called active. Inconclusive results (about 18%) are left out. Rule as the data show it: active = normalized growth mostly below about 0.91 (no sharp cut-off); inconclusive = no clear call, values can overlap the other calls; inactive = mostly above about 0.92. The list shows a part of the results.

Experiment: chemical genetic growth profiling, strain panel (AID 1159580);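 also: tested at 20 µM; growth read once vehicle control cultures reached saturation at 30 °C; 1 = growth at the plate median or of vehicle wells; lower values mean less growth of the strain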
Conditions: S. cerevisiae deletion strains, growth OD

Measured: normalized growth

COc1ccc(NS(=O)(=O)c2ccc(N)cc2)nn1
inactive: locus YAL013W, strain DEP1, active compounds read low 1.01 | locus YAL021C, strain ccr4, active compounds read low 0.989 | locus YAL026C, strain drs2, active compounds read low 1 | locus YAL030W, strain snc1, active compounds read low 0.996 | locus YBL061C, strain skt5, active compounds read low 0.992 | locus YBR009C, strain hhf1, active compounds read low 0.978 | locus YBR021W, strain FUR4, active compounds read low 1.02 | locus YBR023C, strain chs3, active compounds read low 1.01 | locus YBR171W, strain sec66, active compounds read low 0.999 | locus YBR229C, strain ROT2, active compounds read low 1.02 | locus YBR231C, strain swc5, active compounds read low 1 | locus YBR279W, strain paf1, active compounds read low 1 | locus YCL011C, strain gbp2, active compounds read low 1.01 | locus YCL016C, strain dcc1, active compounds read low 0.996 | locus YCL029C, strain bik1, active compounds read low 0.996 | locus YCL069W, strain vba3, active compounds read low 0.992 | locus YCR088W, strain abp1, active compounds read low 1 | locus YDL005C, strain med2, active compounds read low 0.998 | locus YDL035C, strain GPR1, active compounds read low 1.02 | locus YDL040C, strain nat1, active compounds read low 1 | locus YDL074C, strain BRE1, active compounds read low 1.04 | locus YDL101C, strain DUN1, active compounds read low 1.03 | locus YDL134C, strain PPH21, active compounds read low 1.01 | locus YDL185W, strain tfp1, active compounds read low 0.996 | locus YDL192W, strain arf1, active compounds read low 0.99 | locus YDR001C, strain nth1, active compounds read low 1.01 | locus YDR069C, strain doa4, active compounds read low 1 | locus YDR101C, strain arx1, active compounds read low 1 | locus YDR137W, strain rgp1, active compounds read low 1 | locus YDR150W, strain NUM1, active compounds read low 1.02 | locus YDR159W, strain sac3, active compounds read low 0.907 | locus YDR162C, strain NBP2, active compounds read low 1.01 | locus YDR195W, strain ref2 1 | locus YDR297W, strain sur2, active compounds read low 0.989 | locus YDR318W, strain mcm21, active compounds read low 0.988 | locus YDR334W, strain swr1, active compounds read low 1.01 | locus YDR335W, strain msn5, active compounds read low 1 | locus YDR388W, active compounds read low 0.993 | locus YDR392W, strain spt3, active compounds read low 0.881 | locus YDR502C, strain sam2, active compounds read low 0.983 | locus YEL003W, strain gim4, active compounds read low 1.02 | locus YEL037C, strain rad23, active compounds read low 0.995 | locus YEL061C, strain CIN8 (second series), active compounds read low 1.01 | locus YEL061C, strain CIN8, active compounds read low 1.02 | locus YER015W, strain faa2, active compounds read low 1.01 | locus YER016W, strain bim1, active compounds read low 0.988 | locus YER110C, active compounds read low 0.992 | locus YER111C, strain swi4, active compounds read low 0.995 | locus YER155C, strain BEM2 (second series), active compounds read low 0.962 | locus YER155C, strain BEM2, active compounds read low 1 | locus YER167W, strain BCK2, active compounds read low 1.01 | locus YFR010W, strain ubp6, active compounds read low 1 | locus YGL078C, strain dbp3, active compounds read low 0.986 | locus YGL086W, strain mad1, active compounds read low 0.995 | locus YGL167C, strain pmr1, active compounds read low 0.999 | locus YGL173C, strain kem1, active compounds read low 1 | locus YGL227W, strain vid30, active compounds read low 1 | locus YGL240W, strain doc1, active compounds read low 0.987 | locus YGL248W, strain PDE1, active compounds read low 1.03 | locus YGL253W, strain hxk2, active compounds read low 1.01 | locus YGR135W, strain pre9, active compounds read low 0.982 | locus YGR252W, strain gcn5, active compounds read low 0.953 | locus YHR013C, strain ard1, active compounds read low 0.987 | locus YHR027C, strain rpn1, active compounds read low 0.999 | locus YHR030C, strain SLT2, active compounds read low 1.02 and 0.989 | locus YHR079C, strain IRE1 (second series), active compounds read low 0.998 | locus YHR079C, strain IRE1, active compounds read low 0.995 | locus YHR094C, strain hxt1, active compounds read low 0.984 | locus YHR129C, strain ARP1, active compounds read low 1.01 | locus YHR142W, strain chs7, active compounds read low 1 | locus YHR200W, strain rpn10, active compounds read low 0.999 | locus YIL066C, strain RNR3, active compounds read low 1.03 | locus YIL073C, strain SPO22, active compounds read low 0.965 | locus YIL125W, strain kgd1, active compounds read low 0.996 | locus YIR030C, strain dcg1, active compounds read low 0.99 | locus YJL092W, strain hpr5, active compounds read low 1 | locus YJL095W, strain BCK1 (second series), active compounds read low 1 | locus YJL095W, strain BCK1, active compounds read low 1.05 and 1.01 | locus YJL115W, strain asf1, active compounds read low 0.996 | locus YJL129C, strain trk1, active compounds read low 1 | locus YJL134W, strain LCB3, active compounds read low 1.01 | locus YJL154C, strain vps35, active compounds read low 0.997 | locus YJL164C, strain tpk1, active compounds read low 0.985 | locus YJL166W, strain qcr8, active compounds read low 1.02 | locus YJL168C, strain set2, active compounds read low 0.996 | locus YJL187C, strain SWE1 (second series), active compounds read low 1.03 | locus YJR043C, strain POL32, active compounds read low 1.01 | locus YJR066W, strain TOR1, active compounds read low 0.934
